{"source": "PubChem BioAssay (NCATS)", "note": "Inconclusive results are not listed. Entries that show only a call come without a potency. Activity calls are given as the source filed them. The call rests on the fitted dose curve; in most records, active means well fitted inhibition curve with a large enough effect; inconclusive means small, poorly fitted or top-dose-only effect; inactive means no such curve, though single readings can be large or run the other way."}
{"assay": "qHTS assay for measurement of the activity of small molecule inhibitors on Zika virus induced Caspase-3 activity in human iPSC derived neural progenitor cells (hNPCs) (AID 1224857); further: nearly all actives have a fitted effect of over 65% in size", "settings": "hNPCs ZIKV-induced caspase-3/7, Caspase-Glo luminescence, 6 h; series mostly up to 45.7 µM", "in_short": "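hNPCs seeded 350 cells/well, cultured 16–20 h; compounds added 1 h before ZIKV (2 FFU/cell), 37 C 6 h. Caspase-Glo 3/7 luminescence after 30 min RT; % inhibition from induction scaled to uninfected (0%) and infected (100%) wells.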"}
{"smiles": "CCOP(=O)(OCC)C(C)NC(=O)N(CCCl)N=O", "note": "(stereo unspecified)", "Potency": "inactive"}
{"smiles": "CCC(=O)OC1CCC2C3CCC4=CC(=O)CC[C@@]4(C)C3CC[C@]12C", "note": "(stereo partly specified)", "Potency": "inactive"}
{"smiles": "CC[C@@]1(O)C(=O)OCc2c1cc1n(c2=O)Cc2cc3ccccc3nc2-1", "Potency": "inactive"}
{"smiles": "CC1=C(O)C(=O)C=C2C1=CC=C1[C@@]2(C)CC[C@@]2(C)[C@@H]3C[C@](C)(C(=O)O)CC[C@]3(C)CC[C@]12C", "Potency": "inactive"}
{"smiles": "CC(C)(C)[C@]1(O)C[C@@H]2OC(=O)C[C@@]23C(=O)O[C@@H]2OC(=O)[C@H](O)C213", "note": "(stereo partly specified)", "Potency": "inactive"}
{"smiles": "O=C(Nc1ccncc1)C(=O)c1cn(Cc2ccc(Cl)cc2)c2ccccc12", "Potency": "inactive"}
{"smiles": "O=[N+]([O-])c1ncc[nH]1", "Potency": "inactive"}
{"smiles": "COc1cc2cc(c1Cl)N(C)C(=O)C[C@H](OC(=O)C(C)C)[C@]1(C)O[C@H]1[C@H](C)[C@@H]1C[C@@](O)(NC(=O)O1)[C@H](OC)C=CC=C(C)C2", "Potency": "inactive"}
{"smiles": "CC(=Cc1csc(C)n1)[C@@H]1C[C@H]2O[C@@H]2CCC[C@H](C)[C@@H](O)[C@@H](C)C(=O)C(C)(C)[C@@H](O)CC(=O)O1", "Potency": "inactive"}
{"smiles": "CC(=O)O[C@@]12CO[C@H]1C[C@H](O)[C@@]1(C)C(=O)[C@H](O)C3=C(C)[C@@H](O)C[C@@](O)([C@@H](OC(=O)c4ccccc4)[C@@H]21)C3(C)C", "Potency": "inactive"}
{"smiles": "CC(C)[C@]12O[C@@H]1[C@@H]1O[C@]13[C@]1(O[C@H]1C[C@@H]1C4=C(CC[C@@]13C)C(=O)OC4)[C@H]2O", "Potency": "inactive"}
{"smiles": "C[C@H]1CCCC=CC2C[C@H](O)C[C@@H]2[C@H](O)C=CC(=O)O1", "note": "(stereo partly specified)", "Potency": "inactive"}
{"smiles": "COC1=C[C@@H]2[C@@H]3Cc4ccc(OC)c(O)c4[C@]2(CCN3C)CC1=O", "Potency": "inactive"}
{"smiles": "COc1cccc2c1[C@]13CCN(CC4CC4)[C@H](C2)[C@]1(OC)CCC(=O)C3", "Potency": "inactive"}
{"smiles": "C[C@]12CC[C@H](O)CC1=CC[C@H]1[C@H]3CCC(=O)[C@@]3(C)CC[C@@H]12", "Potency": "inactive"}
{"smiles": "O=c1[nH]c2ccc(Cl)cc2c(N[C@@H]2CN3CCC2CC3)c1-c1nc2ccccc2[nH]1", "Potency": "inactive"}
{"assay": "qHTS assay for measurement of the activity of small molecule inhibitors on Zika virus induced Caspase-3 activity in human astrocytoma cells (AID 1224859)", "settings": "SNB-19 ZIKV-induced caspase-3/7, luminescence, 6 h; series mostly up to 45.7 µM", "in_short": "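Luminescence read-out (Caspase-Glo 3/7, 30 min RT) of caspase activity in SNB-19 cells infected 6 h with ZIKV, 2 FFU/cell, after 1 h compound pretreatment; % inhibition from induction normalised to uninfected (0%) and infected (100%) wells.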"}
{"smiles": "CC(=O)OCC1=C(C(=O)O)N2C(=O)[C@@H](N)[C@@H]2SC1", "Potency": "inactive"}
{"smiles": "CN[C@@H]1Cc2cccc3[nH]c(=O)n(c23)C1", "Potency": "inactive"}
{"smiles": "COc1ccc2c(c1)[C@]13CCCCC1C(C2)N(C)CC3", "note": "(stereo partly specified)", "Potency": "inactive"}
{"smiles": "C[C@H]([C@H](O)CCC(C)(C)O)[C@H]1CC[C@@]2(O)C3=CC(=O)[C@@H]4C[C@@H](O)[C@@H](O)C[C@]4(C)[C@@H]3CC[C@]12C", "Potency": "inactive"}
{"smiles": "COC(=O)[C@@H](N)CCCN=C(N)N[N+](=O)[O-]", "Potency": "inactive"}
{"smiles": "C[C@@H]1CC[C@@]2(OC1)O[C@H]1C[C@H]3[C@@H]4CC=C5C[C@@H](O[C@@H]6O[C@H](CO)[C@@H](O[C@@H]7O[C@@H](C)[C@H](O)[C@@H](O)[C@@H]7O)[C@H](O)[C@@H]6O[C@@H]6O[C@@H](C)[C@H](O)[C@@H](O)[C@@H]6O)CC[C@]5(C)[C@@H]4CC[C@]3(C)[C@@H]1[C@H]2C", "Potency": "inactive"}
{"smiles": "C[C@]12Cc3cn[nH]c3C[C@@H]1CC[C@@H]1[C@H]2CC[C@@]2(C)[C@H]1CC[C@]2(C)O", "Potency": "inactive"}
{"smiles": "C[C@@H]1CC[C@H]2[C@@H](C)C(=O)O[C@@H]3O[C@@]4(C)CC[C@H]1[C@]32OO4", "Potency": "inactive"}
{"smiles": "COC[C@H]1OC(=O)c2coc3c2[C@@]1(C)C1=C(C3=O)[C@@H]2CC[C@H](O)[C@@]2(C)C[C@@H]1OC(C)=O", "Potency": "inactive"}
{"smiles": "C[C@]12CC[C@@H]3[C@@H](CCC4=CC(=O)CC[C@@H]43)[C@@H]1CC[C@@H]2OC(=O)CCc1ccccc1", "Potency": "inactive"}
{"smiles": "COc1cc([C@@H]2c3cc4c(cc3[C@@H](O)C3COC(=O)C32)OCO4)cc(OC)c1O", "note": "(stereo partly specified)", "Potency": "inactive"}
{"smiles": "O=c1cccc2n1CC1CNC[C@H]2C1", "Potency": "inactive"}
{"smiles": "C[C@@H]1O[C@@H](O[C@@H]2C=C3CC[C@@H]4[C@@H](CC[C@]5(C)[C@H](c6ccc(=O)oc6)CC[C@@]45O)[C@@]3(C)CC2)[C@H](O)[C@H](O)[C@H]1O", "Potency": "inactive"}
{"smiles": "CC(C)(O)C=CC(=O)[C@](C)(O)[C@H]1[C@H](O)C[C@]2(C)[C@@H]3CC=C4[C@@H](C=C(O)C(=O)C4(C)C)[C@]3(C)C(=O)C[C@@]12C", "Potency": "inactive"}
{"smiles": "Cc1ccccc1-n1c(Cn2ncc3c(N)ncnc32)nc2cccc(C)c2c1=O", "Potency": "inactive"}
{"smiles": "Cc1[nH]nc2ccc(-c3cncc(OC[C@@H](N)Cc4c[nH]c5ccccc45)c3)cc12", "Potency": "inactive"}
{"smiles": "Clc1ccccc1C(c1ccccc1)(c1ccccc1)n1cccn1", "Potency": "inactive"}
{"smiles": "C#C[C@]1(O)C=C[C@@H]2[C@@H]3CCC4=CC(=O)CC[C@@H]4[C@H]3CC[C@@]21CC", "Potency": "inactive"}
{"smiles": "CN(C)[C@@H]1C(=O)C(C(N)=O)=C(O)[C@@]2(O)C(=O)C3=C(O)c4c(O)cccc4[C@@](C)(O)[C@H]3[C@H](O)[C@@H]12", "Potency": "inactive"}
{"smiles": "C[C@]12CC[C@H]3[C@@H](CCC4=CC(=O)CC[C@@]43C)[C@H]1CC[C@H]2OC(=O)CCC1CCCC1", "Potency": "inactive"}
{"smiles": "CC(=Cc1csc(C)n1)[C@@H]1C[C@H]2O[C@]2(C)CCC[C@H](C)[C@@H](O)[C@@H](C)C(=O)C(C)(C)[C@@H](O)CC(=O)O1", "Potency": "inactive"}
{"smiles": "COCC1(CO)C(=O)C2CCN1CC2", "note": "(stereo unspecified)", "Potency": "inactive"}
{"smiles": "O=C(N[C@H]1CN2CCC1CC2)c1ccc(Cl)cc1", "Potency": "inactive"}
{"smiles": "C[C@@H]1[C@H](O)[C@@H](C)C=CC=CCCC=CC=CC=CC=C[C@H](O[C@H]2O[C@@H](C)[C@H](O)[C@@H](N)[C@@H]2O)CC2O[C@](O)(C[C@@H](O)[C@H](O)CC[C@@H](O)C[C@@H](O)C[C@@H](O)CC(=O)O[C@H]1C)C[C@H](O)[C@H]2C(=O)O", "Potency": "inactive"}
{"smiles": "CCOP(=O)(OCC)C(C)NC(=O)N(CCCl)N=O", "note": "(stereo unspecified)", "Potency": "inactive"}
{"smiles": "CCC(=O)OC1CCC2C3CCC4=CC(=O)CC[C@@]4(C)C3CC[C@]12C", "note": "(stereo partly specified)", "Potency": "inactive"}
{"smiles": "CC[C@@]1(O)C(=O)OCc2c1cc1n(c2=O)Cc2cc3ccccc3nc2-1", "Potency": "inactive"}
{"smiles": "CC1=C(O)C(=O)C=C2C1=CC=C1[C@@]2(C)CC[C@@]2(C)[C@@H]3C[C@](C)(C(=O)O)CC[C@]3(C)CC[C@]12C", "Potency": "inactive"}
{"smiles": "CC(C)(C)[C@]1(O)C[C@@H]2OC(=O)C[C@@]23C(=O)O[C@@H]2OC(=O)[C@H](O)C213", "note": "(stereo partly specified)", "Potency": "inactive"}
{"smiles": "O=C(Nc1ccncc1)C(=O)c1cn(Cc2ccc(Cl)cc2)c2ccccc12", "Potency": "inactive"}
{"smiles": "O=[N+]([O-])c1ncc[nH]1", "Potency": "inactive"}
{"smiles": "COc1cc2cc(c1Cl)N(C)C(=O)C[C@H](OC(=O)C(C)C)[C@]1(C)O[C@H]1[C@H](C)[C@@H]1C[C@@](O)(NC(=O)O1)[C@H](OC)C=CC=C(C)C2", "Potency": "inactive"}
{"smiles": "CC(=Cc1csc(C)n1)[C@@H]1C[C@H]2O[C@@H]2CCC[C@H](C)[C@@H](O)[C@@H](C)C(=O)C(C)(C)[C@@H](O)CC(=O)O1", "Potency": "inactive"}
{"smiles": "CC(=O)O[C@@]12CO[C@H]1C[C@H](O)[C@@]1(C)C(=O)[C@H](O)C3=C(C)[C@@H](O)C[C@@](O)([C@@H](OC(=O)c4ccccc4)[C@@H]21)C3(C)C", "Potency": "inactive"}
{"smiles": "CC(C)[C@]12O[C@@H]1[C@@H]1O[C@]13[C@]1(O[C@H]1C[C@@H]1C4=C(CC[C@@]13C)C(=O)OC4)[C@H]2O", "Potency": "inactive"}
{"smiles": "C[C@H]1CCCC=CC2C[C@H](O)C[C@@H]2[C@H](O)C=CC(=O)O1", "note": "(stereo partly specified)", "Potency": "inactive"}
{"smiles": "COC1=C[C@@H]2[C@@H]3Cc4ccc(OC)c(O)c4[C@]2(CCN3C)CC1=O", "Potency": "inactive"}
{"smiles": "COc1cccc2c1[C@]13CCN(CC4CC4)[C@H](C2)[C@]1(OC)CCC(=O)C3", "Potency": "inactive"}
{"smiles": "C[C@]12CC[C@H](O)CC1=CC[C@H]1[C@H]3CCC(=O)[C@@]3(C)CC[C@@H]12", "Potency": "inactive"}
{"smiles": "O=c1[nH]c2ccc(Cl)cc2c(N[C@@H]2CN3CCC2CC3)c1-c1nc2ccccc2[nH]1", "Potency": "inactive"}
